Source: PubChem BioAssay (Tox21)
Results filed as inconclusive are left out. Where a call stands in place of a potency, no number is given. Values without a mark were called inactive. The source made the active and inactive calls. Calls come from the whole dose curve; as a rule, active = well fitted curve in the direction sought with a large enough effect in the repeat runs; inconclusive = weak or mixed curves; inactive = no such curve, though single readings can be large; an effect the other way counts as inactive or inconclusive.

Key:
[1] = molecular target: Nuclear receptor subfamily 1 group I member 2 (Rattus norvegicus) (UniProt Q9R1A7); experiment: Rat pregnane X receptor (rPXR) activation by small molecules, qHTS assay (AID 1346983); settings: rPXR luciferase reporter cells, One-Glo luminescence, 24 h; max activation: hits give high values; note: nearly all actives have a fitted effect of over 20% in size; note: potency is the fitted concentration of half-maximal effect
Outline: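 Luminescent readout (One-Glo luciferase, 30 min room temperature) followed 24 hr compound treatment at 37 C of rPXR cells plated 2,000 per well and preincubated 5hr; qHTS format with compounds delivered in DMSO.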

[2] = molecular target: Nuclear receptor subfamily 1 group I member 2 (Homo sapiens) (UniProt O75469); experiment: CYP3A4 induction through human pregnane X receptor (PXR) by small molecules, qHTS assay (AID 1346984); note: nearly all actives have a fitted effect of over 40% in size
Outline: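 Steps: seed DPX-2 cells, 5 hr at 37C; pin-transfer compounds; 24 hr at 37C; add Luciferin-IPA (3uM final), 3 hr at 37C; add One-Glo, 30 min RT; read luminescence.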

[3] = molecular target: Nuclear receptor subfamily 1 group I member 2 (Homo sapiens) (UniProt O75469); experiment: Human pregnane X receptor (PXR) activation by small molecules, qHTS assay (AID 1346985); note: nearly all actives have a fitted effect of over 40% in size; note: potency is the fitted concentration of half-maximal effect
Outline: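 DPX-2 cells (HepG2 co-transfected with a PXR response element and a CYP3A4-promoter luciferase construct) were seeded at 2,000 per well, rested 5 hr at 37C, then exposed to DMSO-dissolved compounds for 24 hr. Activation was read as luciferase luminescence.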

Sequence of Nuclear receptor subfamily 1 group I member 2 (Rattus norvegicus) (Q9R1A7 whole entry, looked up): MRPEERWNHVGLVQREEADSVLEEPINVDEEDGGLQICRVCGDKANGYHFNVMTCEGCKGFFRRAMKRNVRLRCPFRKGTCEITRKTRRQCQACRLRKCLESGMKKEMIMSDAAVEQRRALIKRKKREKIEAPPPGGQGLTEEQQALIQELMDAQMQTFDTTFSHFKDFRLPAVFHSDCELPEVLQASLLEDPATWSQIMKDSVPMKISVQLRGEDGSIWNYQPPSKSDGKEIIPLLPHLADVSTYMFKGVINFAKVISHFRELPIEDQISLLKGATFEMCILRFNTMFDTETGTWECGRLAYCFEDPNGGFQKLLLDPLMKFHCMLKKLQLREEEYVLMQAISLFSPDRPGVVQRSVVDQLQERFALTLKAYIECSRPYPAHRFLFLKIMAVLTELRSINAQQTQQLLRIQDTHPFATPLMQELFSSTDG

SMILES | max activation [1] [%] | Potency [2] | Potency [3] | Potency [1]
Cc1cn([C@H]2C[C@H](O)[C@@H](CO)O2)c(=O)[nH]c1=O | -1.3 | inactive | inactive | –
Nc1cc(Cl)c(NC2=NCCN2)c(Cl)c1 | -1.9 | inactive | inactive | –
O=C1c2ccccc2C(=O)C1c1ccc(F)cc1 | – | inactive | 12.6 µM (active) | 28.2 µM (active)
N[C@@H](Cc1cnc[nH]1)C(=O)O | -4.66 | inactive | inactive | –
NC(=O)[C@H]1O[C@@H](O)[C@H](O)[C@@H](O)[C@@H]1O | -0.18 | inactive | inactive | –
O=P(O)(O)C(O)(Cn1ccnc1)P(=O)(O)O | -1.82 | inactive | inactive | –
CC12CCC(C1)C(C)(C)C2=O (stereo not given) | -2.76 | inactive | inactive | –
O=C1c2c(O)cccc2[C@H]([C@@H]2O[C@H](CO)[C@@H](O)[C@H](O)[C@H]2O)c2cc(CO)cc(O)c21 | 0.818 | inactive | inactive | –
C[C@]12O[C@H](C[C@]1(O)CO)n1c3ccccc3c3c4c(c5c6ccccc6n2c5c31)CNC4=O | -24.6 | inactive | inactive | –
CC[C@H]1OC(=O)C[C@@H](O)[C@H](C)[C@@H](O[C@@H]2O[C@H](C)[C@@H](O)[C@H](N(C)C)[C@H]2O)[C@@H](CCN2C[C@H](C)C[C@H](C)C2)C[C@@H](C)C(=O)/C=C/C(C)=C/[C@@H]1CO[C@@H]1O[C@H](C)[C@@H](O)[C@@H](OC)[C@H]1OC | -0.718 | inactive | inactive | –
